High-throughput results as filed in PubChem.
The sample as a whole holds a higher share of hits than the screen did.
TTR transcr act: activators of transthyretin transcription. SH-SY5Y TTR promoter Gaussia luciferase, luminescence; 100% = recombinant luciferase protein wells. activation, % at 16.7 µM. hit rate 1.3% among 92,000. AID 1117267;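 active means activation above the mean of all tested compounds plus 3 SD, cut at about 9.5% in these data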;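 further: cells exposed to compounds for one day before reading; 0% = median of all test compound wells on the plate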
HuH7 TTR inh: counter-screen for TTR activators: TTR transcription inhibitors in HuH7 cells | shares compounds with TTR transcr act | HuH7 TTR promoter-Gaussia luciferase reporter, luminescence | inhibition, % at 16.7 µM | hit rate 4% among 1,100;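 active means average inhibition above the solvent-only control wells' mean plus 3 SD, cut at about 15% in these data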;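 further: 0% = cells with DMSO only and 100% = cells with inhibitor control FD; inhibitors lower well luminescence so higher value means more inhibition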
TTR up confirm: confirmation of human transthyretin transcription activators; shares compounds with TTR transcr act; AID 1117280; activation, % at 16.7 µM; 1,100 tested, under 10 active; SHSY5Y TTR promoter Gaussia luciferase, luminescence; 100% = purified Lucia enzyme wells, no cells;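 active means mean activation above a set limit taken from the earlier primary screen, cut at about 11% in these data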;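 further: 0% = DMSO-treated cells and 100% = recombinant Lucia luciferase without cells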
* hit, by the source's call.

SMILES | TTR transcr act | others
COc1ccc(C(c2c(NC(=O)c3ccco3)sc(C)c2C)N2CCOCC2)cc1 (configuration not stated) | 14* | HuH7 TTR inh=0;TTR up confirm=0
CN(C)[C@@H]1CCN(c2ccc3c(c2)O[C@H]2CCN(C2)S3(=O)=O)C1 | 0
CCOc1ccccc1OCC(=O)NCCc1ccc(S(N)(=O)=O)cc1 | 0
CC(C)CCNC(=O)[C@@H](Cc1ccccc1)NC(=O)CC[C@H]1O[C@@H](n2ccc(=O)[nH]c2=O)[C@H](O)[C@@H]1O | 0
COc1ccc(CN(C)CCCn2ccc(N)nc2=O)cc1OC | 0
COc1cc(/C=N/NC(=O)COc2c(C)cc([N+](=O)[O-])cc2C)ccc1OC(=O)c1ccccc1Br | 15* | HuH7 TTR inh=14;TTR up confirm=-2
Cc1ccc([C@H]2C(C(=O)O)=CC[C@@H](c3cccc(C)c3)N2S(=O)(=O)c2ccc(C)cc2)cc1 | 4
Cc1ccc[n+](CC(=O)c2ccc(NC(=O)c3ccccc3)cc2)c1 | 1
Cc1ccc2c(c1)nnn2C1CCN(CC(=O)N(c2ccccc2)c2ccccc2)CC1 | -2
Cc1ccnc(SCc2cc(=O)c(OC(=O)c3ccc(C)c([N+](=O)[O-])c3)co2)n1 | -1
COC(=O)[C@]12C[C@H](CC(=O)NCCc3ccccc3OC)C(=O)N(CCc3ccc(OC)c(OC)c3)C1=C[C@H](C(C)C)O[C@@H]2C1CC1 | -2
CCOc1ccc(NC(=O)Cn2nnc(C(=O)NCc3cccs3)c2N)cc1 | 21* | HuH7 TTR inh=-7;TTR up confirm=-1
CN1CCN(Cc2cccc(Oc3ccccc3)c2)CC1 | 18* | HuH7 TTR inh=-4;TTR up confirm=-1
O=C(NCCCc1ccccc1)[C@H](Cc1c[nH]c2ccccc12)NC1(C(=O)NCCc2c[nH]c3ccccc23)CCC1 | -2
O=C(CSCc1ccc(Cl)cc1)NCc1ccccn1 | 12* | HuH7 TTR inh=-15;TTR up confirm=1
CC(C)(C)c1ccc(S(=O)(=O)NNC(=O)c2cc3ccccc3[nH]2)cc1 | 1
O=S(Cc1ccccc1)c1ccccc1 (configuration not stated) | 1
CCOc1ccccc1NC(=O)CCC(=O)Nc1ccccc1OCC | 2
O=C(Nc1ccccc1)c1ccn[nH]1 | 15* | HuH7 TTR inh=-9;TTR up confirm=-1
Cc1cccc(C(=O)NCCc2n[nH]c(=S)n2C)c1 | 0
CC(=O)C1C(C)CC2C3CCC4CC(=O)CCC4(C)C3CCC21C (configuration not stated) | 0
O=C(O)c1ccccc1SC1CC(=O)N(c2cccc3ccccc23)C1=O (configuration not stated) | 1
C[C@@H]1CCN(C2CC2)S(=O)(=O)c2c(cccc2N2CCC[C@@H]2C)O1 | 0
CCN(CC)CCCNC(=O)c1ccc2c3n(nc2c1)-c1ccc(Cl)cc1CO3 | 4
O=C(O)CCc1ccc(-c2cccs2)n1NC(=O)c1ccco1 | -3
SMILES | TTR transcr act | others
COC(=O)Cn1cnc(C(=O)Nc2ccc(C)c(C)c2)n1 | 0
Cc1cc(C(=O)C(C)Sc2cccc[n+]2[O-])c(C)n1-c1ccc(Cl)cc1 (configuration not stated) | -2
Cc1nc(N)ncc1CCC1OCCO1 | 12* | HuH7 TTR inh=-10;TTR up confirm=0
O=C(Cc1ccc(Cl)cc1)Nc1cccc(-c2nnc(-c3ccco3)o2)c1 | 0
CCN(C(=O)CSc1nnc(C)n1Cc1ccccc1)C1CCS(=O)(=O)C1 (configuration not stated) | 10* | HuH7 TTR inh=-5;TTR up confirm=1
O=C(Nc1ccccc1N1CCOCC1)c1ccc2ccccc2c1 | -1
CCCCCCC(=O)NC1CCCCN(Cc2ccc(C)cc2)C1=O (configuration not stated) | -1
Cc1ccc(/C=N/NC(=O)Cc2cccs2)o1 | 0
CCN1C[C@@H]2[C@@H]3C(=O)N(Cc4ccccc4)C(=O)[C@@H]3[C@](C)(C(=O)OC)N2C1=NC1CCCCC1 | 25* | HuH7 TTR inh=-2;TTR up confirm=0
Cc1cc(SCC(=O)O)nc2ccccc12 | 30* | HuH7 TTR inh=-2;TTR up confirm=1
CN(C)c1cc(Nc2ccc(O)cc2)c([N+](=O)[O-])c2nonc12 | 6
COc1ccc(NC(=O)c2cc(C3CCCCN3C(=O)C3CCCCC3)on2)c(C)c1 (configuration not stated) | 1
O=C(CCCCCN1C(=O)[C@@H]2Cc3ccccc3CN2C1=O)Nc1ccccc1F | 11* | HuH7 TTR inh=-13;TTR up confirm=-1
CCN(c1ccccc1)S(=O)(=O)c1nnc(NC(=O)c2ccccc2OC)s1 | -1
CCOC(=O)[C@]12CCCC=C1N(CCCOC)C(=O)[C@@H]2CC(=O)NCc1cccc2ccccc12 | 1
NC(=NCCc1ccc(Cl)cc1)NS(=O)(=O)c1ccccc1 | 8
CC1CCC(=O)N(CCSc2ccccc2)CC1 (configuration not stated) | -3
Clc1ccc2c(c1)c1ccccc1n2CN1CCOCC1 | 22* | HuH7 TTR inh=-8;TTR up confirm=0
COC(=O)c1cnn(-c2ccc(F)cc2F)c1/C=N/NC(=S)Nc1ccccc1 | -1
O=C1CCC(OCc2ccccc2)CCN1[C@H](CSc1ccccc1)Cc1ccccc1 (some centres not stated) | -1
CCCCn1c(N)c(N(CC(C)C)C(=O)C2CC(=O)N(c3ccc(C)cc3)C2)c(=O)[nH]c1=O (configuration not stated) | 0
COC(=O)CSc1nnc(-c2ccc(OC)c(OC)c2)o1 | 3
CC(C)CNC(=O)OCc1cn(Cc2cccc(F)c2F)nn1 | 2
COC(=O)[C@]12C[C@H](CC(=O)NCCC(C)C)C(=O)N(Cc3ccc(Cl)cc3Cl)C1=C[C@H](COCc1ccccc1)O[C@@H]2C | 0
C/C=C/C(=O)OCC(=O)Nc1ccc(OC)c(OC)c1 | 1
SMILES | TTR transcr act | others
COc1ccc(NC(=O)c2cccc([N+](=O)[O-])c2)cc1 | 3
CN1C2=N[C@@H](c3ccc4c(c3)OCO4)CC(=O)N2/C(=C\c2ccccc2)[C@@H]1c1ccccc1 | 0
CC1CCN(C(=O)c2ccc(COc3ccccc3Cl)o2)CC1 | -4
CC(=O)N1C(C)(C)CC(=NOC(=O)c2ccccc2)CC1(C)C | -1
CCOC(=O)[C@@]12CCC3=C1N(CCC3)C(=O)[C@H](CC(=O)N1CCCCC1)C2 | 0
CCN(CC(=O)Nc1ccc(NC(C)=O)cc1)C(=O)c1c(-c2c(F)cccc2Cl)noc1C | 17* | HuH7 TTR inh=-10;TTR up confirm=0
COc1ccc(-n2c(C)nc(N)c2C(=O)c2ccccc2)cc1 | -1
Clc1ccccc1OCc1nc(-c2ccncc2)no1 | -1
CCCc1nc2cc(C)c(Br)c(C)n2c1CC1CCCCC1 | -2
COc1ccc([C@H]2CC(=O)C=C(c3ccc4cc[nH]c4c3)C2)cc1 | 0
Cc1cc(SCC(=O)c2cc3ccccc3o2)nc2ccccc12 | 0
CCc1ccccc1NC(=O)C1CCCN(S(=O)(=O)c2ccc3c(c2)CC(C)N3C(C)=O)C1 (configuration not stated) | -1
